# From PubChem BioAssay AID1499 (Sanford-Burnham Center for Chemical Genomics, 2009)
# The whole screen tested about 93,000 compounds, of which about 65 (0.07%) were called active.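 How the source made its calls: active means 10 µM primary screen giving 50% or more activity, confirmed by 40% or more on retest at that dose; inactive means the rest.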 Only a selection was taken, and actives are over-represented in it overall.
# Target: Integrin beta-2 (Homo sapiens) + Integrin alpha-M (Homo sapiens) (UniProt P05107+P11215)
# Sequence (P05107 whole entry, looked up, other chains not shown): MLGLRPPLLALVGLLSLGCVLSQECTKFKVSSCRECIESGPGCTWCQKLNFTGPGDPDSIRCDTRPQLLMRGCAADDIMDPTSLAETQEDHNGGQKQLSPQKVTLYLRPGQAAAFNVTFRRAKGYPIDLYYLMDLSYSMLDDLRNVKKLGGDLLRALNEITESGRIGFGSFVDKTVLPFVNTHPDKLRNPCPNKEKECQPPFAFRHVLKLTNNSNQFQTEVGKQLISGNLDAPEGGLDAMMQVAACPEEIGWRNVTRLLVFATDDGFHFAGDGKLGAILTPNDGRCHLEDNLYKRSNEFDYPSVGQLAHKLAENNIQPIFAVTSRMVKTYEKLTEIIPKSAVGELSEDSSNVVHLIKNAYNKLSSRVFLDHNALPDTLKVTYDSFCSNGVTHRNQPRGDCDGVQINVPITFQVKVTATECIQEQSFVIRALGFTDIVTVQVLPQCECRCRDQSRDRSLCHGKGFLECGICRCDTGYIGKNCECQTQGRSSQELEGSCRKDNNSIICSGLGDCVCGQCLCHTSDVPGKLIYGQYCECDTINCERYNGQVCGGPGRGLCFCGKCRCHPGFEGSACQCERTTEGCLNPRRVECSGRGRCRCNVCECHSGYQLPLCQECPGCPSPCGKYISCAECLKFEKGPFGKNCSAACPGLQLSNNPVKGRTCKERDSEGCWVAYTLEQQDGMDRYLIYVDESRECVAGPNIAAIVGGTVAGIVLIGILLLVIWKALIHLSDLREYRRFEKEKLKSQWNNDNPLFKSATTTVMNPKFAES
# Assay: enhancers of CD11b/CD18 adhesion to fibrinogen, primary screen, K562 cells, luminescence (AID 1499)
# Conditions: ATPlite luminescence, at 10 µM, hits give high values
row,SMILES,activation
1,O=C(Nc1nnc(C2COc3ccccc3O2)o1)c1ccc(F)cc1 (configuration not stated),3% (inactive)
2,CC(C)C(=O)Nc1ccc2c3c(cccc13)CC2,-4.8% (inactive)
3,COc1ccc(C(CC(=O)Nc2ccc(C)cc2)NC(=O)C(F)(F)F)cc1 (configuration not stated),-0.4% (inactive)
4,COc1ccc(Cl)cc1NC(=O)[C@@H]1CCCN1C(=O)c1cccs1,2.8% (inactive)
5,Cc1c(C(=O)NCCCc2ccccc2)cccc1[N+](=O)[O-],-3.8% (inactive)
6,Cc1ccc(S(=O)(=O)Nc2nc(C)cc(N/N=C/c3ccc(O)cc3)n2)cc1,13.5% (inactive)
7,COc1ccc(NC(=O)CN2C(=O)C(c3ccccc3)=NC23CCCCCC3)cc1OC,-1.4% (inactive)
8,CCCn1c(C)cc(/C=C(\C#N)C(=O)OCC(=O)Nc2cc(OC)c(OC)c(OC)c2)c1C,3% (inactive)
9,COCCCNC(=O)Cn1cc(/C=C(\C#N)C(=O)N2CCN(c3ccccc3)CC2)c2ccccc21,0% (inactive)
10,Brc1ccc(-c2csc(N/N=C/c3ccc4c(c3)OCO4)n2)cc1,18.4% (inactive)
11,COC(=O)c1ccc(NC(=O)CSc2nncc3ccc(OC)c(OC)c23)cc1,3% (inactive)
12,C=CCSc1nc2ccccc2[nH]1,6.8% (inactive)
13,COc1cc(Cl)c(C)cc1NC(=O)[C@@H]1CCCN1C(=O)c1cccs1,-2.3% (inactive)
14,N#C/C(=C/c1cccc([N+](=O)[O-])c1)c1nnc2n1CCCCC2,1.1% (inactive)
15,Cc1cccc(NC(=S)Nc2ccc3cn[nH]c3c2)c1,0.1% (inactive)
16,O=C(Cn1cnc2ccccc21)N/N=C/c1ccco1,-5.8% (inactive)
17,Cc1c(Cl)cccc1NC(=O)CC1SC(=NCC2CCCO2)NC1=O (configuration not stated),2.9% (inactive)
18,C/C(=N/NC(=O)C1COc2ccccc2O1)c1ccco1 (configuration not stated),1.2% (inactive)
19,CCC1CCCCN1C(=S)Nc1ccc(SC(F)F)cc1 (configuration not stated),1.7% (inactive)

row,SMILES,activation
1,Cc1ccc(NC(=O)C(=O)NCc2ccc(/C=N/NC(=O)c3c(C)nc4cc(C)ccn34)o2)cc1,100% (inactive)
2,N#CC1(NC(=O)COc2ccc3oc4ccccc4c3c2)CCCCC1,10.2% (inactive)
3,O=C(Cc1ccc(-c2ccccc2)cc1)NC(c1ccccc1)c1ccccc1,0.5% (inactive)
4,Cc1ccc(NC(=O)NC(=O)CSc2nnc(-c3ccc(OC(F)F)cc3)n2N)c(C)c1,-3.1% (inactive)
5,COc1ccc(C2Nc3ccccc3C(=O)N2c2ccc(F)cc2)cc1Cn1nnc2ccccc21 (configuration not stated),-1.9% (inactive)
6,CC(Sc1nc2cc(Cl)ccc2s1)C(=O)Nc1ccc2c(c1)OCO2 (configuration not stated),0.6% (inactive)
7,COc1ccc(-c2csc(NC(=O)COC(=O)Cc3ccc(Cl)cc3Cl)n2)cc1,-1.1% (inactive)
8,O=C(COC(=O)c1cc2c(s1)CCCC2)NCc1ccccc1Cl,-0.1% (inactive)
9,O=C(Nc1ccccc1)/C(=C/c1ccc([N+](=O)[O-])cc1)NC(=O)c1ccccc1,29.4% (inactive)
10,CC(=O)Nc1ccc(Nc2c([N+](=O)[O-])cc(S(C)(=O)=O)cc2[N+](=O)[O-])cc1,-0.7% (inactive)
11,Cc1ccc(C)c(NC(=S)NCC(c2cccnc2)N2CCOCC2)c1 (configuration not stated),5% (inactive)
12,Cc1cccc(NC(=O)Cn2c(=O)n(Cc3ccccc3)c(=O)c3c(C)c(C)sc32)c1,6.7% (inactive)
13,CC(C)CNC(=O)COC(=O)c1ccccc1OCC(=O)Nc1ccc(Br)cc1,1% (inactive)
14,CCOc1ccc2c(=O)c(-c3ccc4c(c3)OCCCO4)c(C)oc2c1,3% (inactive)
15,Cc1ccc(OCC(=O)Nc2ccccc2Sc2ccc(Cl)cc2)c([N+](=O)[O-])n1,-1% (inactive)
16,Cc1c(Br)c([N+](=O)[O-])nn1CC(=O)Nc1sc2c(c1C(=O)OC(C)C)CCC(C)C2 (configuration not stated),10.3% (inactive)
17,O=C1N(c2ccc(Cl)cc2)C(c2ccc(Cl)cc2)N2CCCN12 (configuration not stated),3.2% (inactive)
18,CN1CCN(c2ccc(S(=O)(=O)Nc3ccccc3)cc2[N+](=O)[O-])CC1,-2.2% (inactive)
19,CCN(c1ccc(NC(=O)COC(=O)CCc2nc3ccccc3n2-c2ccccc2)cc1)C(C)C,5.2% (inactive)

row,SMILES,activation
1,Cc1ccc(-n2c(SCC(=O)N3c4ccccc4Sc4ccccc43)nnc2-c2ccncc2)cc1,7.2% (inactive)
2,CCCN(CCC)c1c([N+](=O)[O-])c(=O)oc2ccccc12,2.9% (inactive)
3,COc1ccc([N+](=O)[O-])cc1NC(=O)c1ccc(N(Cc2ccccc2C)S(C)(=O)=O)cc1,0.6% (inactive)
4,Cc1cccc2cc(CN(Cc3cccs3)C(=S)NCc3ccco3)c(=O)[nH]c12,3.8% (inactive)
5,CN(C)CCCNC(=S)NCc1ccc(Cl)cc1,2.8% (inactive)
6,COc1ccc(OC)c(/C=C/C(=O)OCC(=O)Nc2ccc3c(c2)OCCO3)c1,-3.7% (inactive)
7,Cc1ccc(NC(=O)CC2C(=O)N(Cc3ccccc3)C(=S)N2NC(=O)c2cccc(F)c2)c(C)c1 (configuration not stated),2.6% (inactive)
8,CC(=C/c1ccccc1)/C=N/NC(=O)c1cc(C)oc1C,-1.7% (inactive)
9,COc1ccccc1CN(C)C(=O)C1(c2ccc(Cl)cc2)CC1,11.3% (inactive)
10,O=C(Cc1c[nH]c2ccccc12)N/N=C/c1cccc(F)c1,1% (inactive)
11,Cc1ccc(NC(=S)N2CCN(c3ncccn3)CC2)cc1C,-7.7% (inactive)
12,CCc1nnc(NC(=O)[C@@H](NC(=O)c2cccc(C)c2)C(C)C)s1,-1.2% (inactive)
13,Oc1c(Br)cccc1/C=N/Nc1c(F)c(F)c(F)c(F)c1F,-10.4% (inactive)
14,O=C(NCC1CCCO1)/C(=C/c1ccc(Cl)cc1)NC(=O)c1ccccc1 (configuration not stated),0.2% (inactive)
15,Cc1cccc(CC(=O)N2CCN=C2SCc2ccc([N+](=O)[O-])cc2)c1,5.7% (inactive)
16,Cc1ccc(/C=N/NC(=O)CNC(=O)COc2ccccc2)o1,6.3% (inactive)
17,CC(C)N1C(=O)N(c2ccccc2)C(C)(O)CC1(C)C (configuration not stated),3.2% (inactive)
18,CC(=O)Nc1ccc(S(=O)(=O)N2CCN(c3ccc([N+](=O)[O-])c(NCCN4CCOCC4)c3)CC2)cc1,8.9% (inactive)
19,Cc1nnc(SCC(=O)N2CCOCC2)[nH]c1=O,-6.4% (inactive)
